This is an account of results in PubChem BioAssay AID1529 (NMMLSC, 2009).

Screen size: about 290,000 compounds; about 4,200 (1.4%) were called active. For the sample, actives were picked, then their nearest neighbours and some compounds at random. A number with no mark means an inactive call.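 How the source made its calls: active means binding response more than 3 SD above or below the average of its plate-row segment, actives on both sides; inconclusive means wells at one plate position flagged as instrument error; inactive means the rest.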

For the test, the target named is Mitogen-activated protein kinase kinase kinase 3 (Homo sapiens) (UniProt Q99759). The test can be described thus: modulators of MEKK3-MEK5 PB1 binding, primary screen, biochemical, wildtype MEKK3, multiplex bead flow cytometry, Alexa488-MEK5 (AID 1529).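 Further: Alexa488 bead fluorescence after subtracting the streptavidin-only scavenger bead signal.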 The note with it: bead-based flow cytometry, Alexa488-MEK5 binding to MEKK3; at 10 µM; actives lie on both sides.
Chain of Mitogen-activated protein kinase kinase kinase 3 (Homo sapiens) (Q99759 whole entry, looked up): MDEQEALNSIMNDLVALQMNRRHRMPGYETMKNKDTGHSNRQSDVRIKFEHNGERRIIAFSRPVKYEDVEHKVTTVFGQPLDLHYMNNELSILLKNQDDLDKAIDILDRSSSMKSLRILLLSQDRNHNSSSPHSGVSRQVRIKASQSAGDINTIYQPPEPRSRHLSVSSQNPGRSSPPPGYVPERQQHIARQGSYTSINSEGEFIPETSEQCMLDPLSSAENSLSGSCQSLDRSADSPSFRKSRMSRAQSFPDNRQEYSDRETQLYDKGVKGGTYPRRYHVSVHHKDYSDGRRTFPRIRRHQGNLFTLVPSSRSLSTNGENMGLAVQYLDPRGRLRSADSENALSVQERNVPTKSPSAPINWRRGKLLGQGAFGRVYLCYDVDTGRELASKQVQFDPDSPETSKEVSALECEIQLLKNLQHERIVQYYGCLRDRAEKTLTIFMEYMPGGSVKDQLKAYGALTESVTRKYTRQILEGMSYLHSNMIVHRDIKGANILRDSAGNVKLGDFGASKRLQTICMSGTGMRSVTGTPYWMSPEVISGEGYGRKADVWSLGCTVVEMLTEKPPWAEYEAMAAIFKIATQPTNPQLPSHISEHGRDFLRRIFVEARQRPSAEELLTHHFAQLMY
As to `CNCC(O)c1cc(F)c(OCc2ccccc2)c(OCc2ccccc2)c1F` (stereo not given), the binding response (% of control) was 103%.
As to `COC(=O)C1=C(c2cc3ccccc3s2)C[C@@H]2CC[C@H]1N2C(=O)NCCO`, the binding response (% of control) was 107%.
On to `COC(=O)C1=C(c2cc3ccccc3o2)C[C@@H]2CC[C@H]1N2C(=O)NC1CCCCC1`, for which the binding response (% of control) is 103%.
Regarding `CC[C@H]1CC2CN3CCc4c([nH]c5ccccc45)C(C(=O)OC)(C2)C13` (stereo not given in full), the binding response (% of control) is 99%.
Regarding `O=C(COC(=O)c1ccccc1)Nc1ccc(Cl)cc1C(=O)c1ccccc1`, the binding response (% of control) was 131% (active).
With `COc1cccc(C(=O)N2C[C@H]3C[C@@H](C2)c2cccc(=O)n2C3)c1`, the binding response (% of control) is 98%.
`Cc1ccsc1C(=O)C1CCCN(Cc2ccc(O)cc2)C1` (stereo not given): the binding response (% of control) is 96%.
For `CN(C)CC1Oc2ccccc2OC1(O)c1ccccc1` (stereo not given), the binding response (% of control) was 106%.
On to `COc1ccc2[nH]c3c(c2c1)CCN[C@H]3C`, for which the binding response (% of control) is 105%.
Take `O=C(Cc1ccccc1[N+](=O)[O-])N1CCN(Cc2ccc3c(c2)OCO3)CC1`: the binding response (% of control) was 46% [inhibitor] (active).
Consider `CCOc1ccc(CN(CCCl)CCCl)cc1C(=O)OC`, for which the binding response (% of control) was 111%.
On to `COC(=O)C1=C(c2ccccc2)C[C@@H]2CC[C@H]1N2C(=O)N1CCCCC1`, for which the binding response (% of control) was 102%.
The same measure for `COC(=O)C1=C(c2cc3ccccc3s2)C[C@@H]2CC[C@H]1N2C(=O)NCc1cccc2ccccc12`: 105%; for `COc1ccc(-c2nn(CCC#N)cc2C(=O)Nc2ccc(C(C)=O)cc2)cc1`: 111%.
On to `CN(C)CC1CCCCC1OC(=O)c1ccc(Cl)c(Cl)c1` (stereo not given), for which the binding response (% of control) was 135% (active).
As to `Cc1ccc(CN2CCCC(C(=O)c3ccc4c(c3)OCO4)C2)cc1C` (stereo not given), the binding response (% of control) was 49% [inhibitor] (active).
Take `CN1CCN(C(=S)SCC(=O)Nc2ccc(Cl)cc2C(=O)c2ccccc2)CC1`: the binding response (% of control) was 108%.
As for `Cc1ccc(N2C(=O)NC(=O)C(CCc3ccncc3)(Cc3cccc(Cl)c3Cl)C2=O)cc1` (stereo not given), the binding response (% of control) is 138% (active).
The same measure for `Cc1cc(=O)oc2c(C)c(OCC(=O)N3CCN(Cc4ccc5c(c4)OCO5)CC3)ccc12`: 106%.
As to `COc1ccc2c(c1)[C@]13CCCCC1C(C2)N(C)CC3` (stereo not given in full), the binding response (% of control) is 100%.
The result for `NCC(O)c1ccc(O)cc1` (stereo not given) reads 74% [inhibitor] (active).
`COc1ccc(C(=O)C2CCCN(Cc3ccc(C)s3)C2)cc1OC` (stereo not given): the binding response (% of control) was 103%.
As for `COc1ccc2c(c1O)-c1cccc3c1[C@@H](C2)N(C)CC3`, the binding response (% of control) is 95%.
For `O=C1NC(=O)C(CCc2ccccn2)(Cc2cccc(Cl)c2Cl)C(=O)N1c1ccc(Br)cc1` (stereo not given), the binding response (% of control) was 89%.
For the molecule `Fc1ccc(N2CCN(Cc3ccc4c(c3)OCO4)CC2)cc1`, the binding response (% of control) was 98%.
Turning to `O=C(CCNS(=O)(=O)c1ccccc1)Nc1ccc(Cl)cc1C(=O)c1ccccc1`, the binding response (% of control) is 107%.
As to `CN(C)C(=O)Oc1ccc2c(c1)O/C(=C\c1ccccc1)C2=O`, the binding response (% of control) is 102%.
For `CCCn1c(C(=O)c2ccccc2OC)nc2ccccc21`, the binding response (% of control) is 98%.
Regarding `COC(=O)C1=C(c2cc3ccccc3s2)C[C@@H]2CC[C@H]1N2C(=O)NC(C)C`, the binding response (% of control) is 108%.
The result for `COc1cccc(OC)c1C(=O)NC(=S)N1C[C@H]2C[C@H](C1)c1cccc(=O)n1C2` reads 103%.
